Here are results for five molecules from ChEMBL document CHEMBL2218924, “A broad activity screen in support of a chemogenomic map for kinase signalling research and drug discovery” (Biochem J, 2013).

For assay [1], the target named is Calcium/calmodulin-dependent protein kinase type 1 (Homo sapiens) (UniProt Q14012). The following applies: at 1 µM.
For assay [2] the target is unchanged. The following applies: at 10 µM.
The target of assay [3] is Calcium/calmodulin-dependent protein kinase type II subunit beta (Homo sapiens) (UniProt Q13554). Particulars: at 1 µM.
Calcium/calmodulin-dependent protein kinase type II subunit beta (Homo sapiens), sequence (Q13554 whole entry): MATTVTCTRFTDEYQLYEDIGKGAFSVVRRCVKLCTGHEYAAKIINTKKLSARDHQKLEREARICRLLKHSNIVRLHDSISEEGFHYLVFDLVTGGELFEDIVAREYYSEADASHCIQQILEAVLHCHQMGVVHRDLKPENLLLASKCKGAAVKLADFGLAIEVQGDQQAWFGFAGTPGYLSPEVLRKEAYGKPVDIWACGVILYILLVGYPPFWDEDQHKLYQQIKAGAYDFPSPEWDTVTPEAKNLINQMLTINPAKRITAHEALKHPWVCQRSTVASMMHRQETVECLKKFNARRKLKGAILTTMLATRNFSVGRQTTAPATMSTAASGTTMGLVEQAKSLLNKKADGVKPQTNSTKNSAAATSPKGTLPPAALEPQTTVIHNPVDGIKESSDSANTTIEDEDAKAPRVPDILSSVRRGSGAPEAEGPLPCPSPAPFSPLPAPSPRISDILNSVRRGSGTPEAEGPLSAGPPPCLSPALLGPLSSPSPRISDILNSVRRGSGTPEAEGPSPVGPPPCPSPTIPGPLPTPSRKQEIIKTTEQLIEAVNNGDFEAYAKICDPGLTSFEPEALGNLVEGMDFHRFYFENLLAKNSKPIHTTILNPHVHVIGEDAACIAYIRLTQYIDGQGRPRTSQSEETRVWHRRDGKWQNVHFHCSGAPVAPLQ
For assay [4] the target is unchanged. Particulars: at 10 µM.
The target of assay [5] is Calcium/calmodulin-dependent protein kinase type II subunit gamma (Homo sapiens) (UniProt Q13555). Particulars: at 1 µM.
Calcium/calmodulin-dependent protein kinase type II subunit gamma (Homo sapiens), sequence (Q13555 whole entry): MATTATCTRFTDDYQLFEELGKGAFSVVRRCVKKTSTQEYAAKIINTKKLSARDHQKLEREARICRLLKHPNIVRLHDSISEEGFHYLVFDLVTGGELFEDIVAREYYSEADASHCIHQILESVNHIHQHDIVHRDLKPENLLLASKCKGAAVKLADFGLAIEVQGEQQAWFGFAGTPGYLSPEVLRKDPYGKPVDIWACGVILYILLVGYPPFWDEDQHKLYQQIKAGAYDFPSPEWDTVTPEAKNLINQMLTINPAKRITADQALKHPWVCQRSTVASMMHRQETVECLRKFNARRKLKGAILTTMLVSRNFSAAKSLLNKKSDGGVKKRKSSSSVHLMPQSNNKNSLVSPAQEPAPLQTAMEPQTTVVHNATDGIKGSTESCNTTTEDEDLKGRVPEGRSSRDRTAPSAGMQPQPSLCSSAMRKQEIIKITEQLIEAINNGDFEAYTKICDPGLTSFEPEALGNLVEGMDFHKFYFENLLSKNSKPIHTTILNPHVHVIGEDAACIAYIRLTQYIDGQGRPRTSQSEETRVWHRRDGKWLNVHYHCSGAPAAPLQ
The target is the same in assay [6]. Particulars: at 10 µM.
Assay [7] addresses Calcium/calmodulin-dependent protein kinase type II subunit delta (Homo sapiens) (UniProt Q13557). The following applies: at 1 µM.
For assay [8] the target is unchanged. The following applies: at 10 µM.
The target in assay [9] is T1, Calcium/calmodulin-dependent protein kinase type IV (Homo sapiens) (UniProt Q16566).
T1 sequence (whole entry): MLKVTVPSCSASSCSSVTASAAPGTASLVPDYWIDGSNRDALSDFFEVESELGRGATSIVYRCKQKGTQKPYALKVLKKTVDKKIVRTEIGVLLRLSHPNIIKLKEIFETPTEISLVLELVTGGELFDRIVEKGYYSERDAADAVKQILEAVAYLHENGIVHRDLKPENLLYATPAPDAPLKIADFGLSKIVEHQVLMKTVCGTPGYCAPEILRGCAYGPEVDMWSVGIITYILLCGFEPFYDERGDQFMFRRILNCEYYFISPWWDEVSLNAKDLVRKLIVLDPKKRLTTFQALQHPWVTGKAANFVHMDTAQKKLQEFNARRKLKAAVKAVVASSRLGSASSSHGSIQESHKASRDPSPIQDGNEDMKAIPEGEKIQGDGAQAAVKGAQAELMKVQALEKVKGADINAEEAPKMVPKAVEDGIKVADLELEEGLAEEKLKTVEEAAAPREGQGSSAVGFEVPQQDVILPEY
The following applies: at 1 µM.

Assay [10] has as its target T1, Calcium/calmodulin-dependent protein kinase type IV (Homo sapiens). Particulars: at 10 µM.
The target in assay [11] is Death-associated protein kinase 1 (Homo sapiens) (UniProt P53355). Particulars: at 10 µM.
Death-associated protein kinase 1 (Homo sapiens), sequence (P53355 whole entry, looked up): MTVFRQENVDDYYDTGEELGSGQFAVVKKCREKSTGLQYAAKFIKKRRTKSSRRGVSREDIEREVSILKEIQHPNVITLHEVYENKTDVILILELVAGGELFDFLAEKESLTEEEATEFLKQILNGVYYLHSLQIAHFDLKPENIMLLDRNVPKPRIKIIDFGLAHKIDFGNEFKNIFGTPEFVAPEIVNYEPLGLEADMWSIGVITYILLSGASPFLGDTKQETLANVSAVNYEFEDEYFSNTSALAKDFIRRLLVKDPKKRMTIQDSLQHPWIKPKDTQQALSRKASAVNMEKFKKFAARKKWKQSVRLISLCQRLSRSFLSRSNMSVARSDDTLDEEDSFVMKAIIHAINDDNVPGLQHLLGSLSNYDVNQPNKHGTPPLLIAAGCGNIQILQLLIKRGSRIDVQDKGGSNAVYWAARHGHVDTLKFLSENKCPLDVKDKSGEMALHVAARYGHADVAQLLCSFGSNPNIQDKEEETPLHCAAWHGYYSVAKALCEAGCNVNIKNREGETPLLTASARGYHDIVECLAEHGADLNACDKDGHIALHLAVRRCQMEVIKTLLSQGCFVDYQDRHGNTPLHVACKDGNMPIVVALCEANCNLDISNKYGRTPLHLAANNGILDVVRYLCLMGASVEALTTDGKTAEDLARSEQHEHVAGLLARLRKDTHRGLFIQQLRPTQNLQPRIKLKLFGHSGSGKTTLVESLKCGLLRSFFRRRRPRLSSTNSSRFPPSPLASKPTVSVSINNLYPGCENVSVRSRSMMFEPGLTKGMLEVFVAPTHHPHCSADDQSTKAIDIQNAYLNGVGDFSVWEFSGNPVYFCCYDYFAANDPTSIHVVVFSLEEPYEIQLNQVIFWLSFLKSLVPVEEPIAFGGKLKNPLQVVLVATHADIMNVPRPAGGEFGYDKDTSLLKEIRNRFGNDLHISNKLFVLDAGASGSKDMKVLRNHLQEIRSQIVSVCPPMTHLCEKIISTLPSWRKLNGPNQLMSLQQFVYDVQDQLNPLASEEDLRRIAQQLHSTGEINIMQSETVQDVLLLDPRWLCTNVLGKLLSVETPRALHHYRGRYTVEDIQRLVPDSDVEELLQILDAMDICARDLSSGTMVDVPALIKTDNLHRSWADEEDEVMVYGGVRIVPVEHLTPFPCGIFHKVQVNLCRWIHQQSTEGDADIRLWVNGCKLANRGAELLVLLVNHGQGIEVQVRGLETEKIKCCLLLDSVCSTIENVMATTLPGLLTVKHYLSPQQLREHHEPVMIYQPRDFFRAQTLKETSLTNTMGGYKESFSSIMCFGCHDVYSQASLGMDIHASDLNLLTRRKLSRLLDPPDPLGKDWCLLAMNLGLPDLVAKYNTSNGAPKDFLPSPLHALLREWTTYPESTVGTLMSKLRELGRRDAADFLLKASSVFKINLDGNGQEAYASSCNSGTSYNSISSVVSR
The target of assay [12] is Death-associated protein kinase 2 (Homo sapiens) (UniProt Q9UIK4). Particulars: at 1 µM.
Death-associated protein kinase 2 (Homo sapiens), sequence (Q9UIK4 whole entry, looked up): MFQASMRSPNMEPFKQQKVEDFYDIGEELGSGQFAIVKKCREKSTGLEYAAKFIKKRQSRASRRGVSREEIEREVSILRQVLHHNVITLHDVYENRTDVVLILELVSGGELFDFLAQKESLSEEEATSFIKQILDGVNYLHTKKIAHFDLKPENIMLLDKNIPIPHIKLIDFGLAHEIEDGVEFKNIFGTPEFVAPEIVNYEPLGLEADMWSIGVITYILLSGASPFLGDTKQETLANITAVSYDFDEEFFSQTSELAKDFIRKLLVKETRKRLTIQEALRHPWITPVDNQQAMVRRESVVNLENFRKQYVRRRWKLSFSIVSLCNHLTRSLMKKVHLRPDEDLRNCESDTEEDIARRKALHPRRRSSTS
Assay [13] has the same target. The following applies: at 10 µM.
The target of assay [14] is T2, Serine/threonine-protein kinase DCLK2 (Homo sapiens) (UniProt Q8N568).
T2 sequence (whole entry): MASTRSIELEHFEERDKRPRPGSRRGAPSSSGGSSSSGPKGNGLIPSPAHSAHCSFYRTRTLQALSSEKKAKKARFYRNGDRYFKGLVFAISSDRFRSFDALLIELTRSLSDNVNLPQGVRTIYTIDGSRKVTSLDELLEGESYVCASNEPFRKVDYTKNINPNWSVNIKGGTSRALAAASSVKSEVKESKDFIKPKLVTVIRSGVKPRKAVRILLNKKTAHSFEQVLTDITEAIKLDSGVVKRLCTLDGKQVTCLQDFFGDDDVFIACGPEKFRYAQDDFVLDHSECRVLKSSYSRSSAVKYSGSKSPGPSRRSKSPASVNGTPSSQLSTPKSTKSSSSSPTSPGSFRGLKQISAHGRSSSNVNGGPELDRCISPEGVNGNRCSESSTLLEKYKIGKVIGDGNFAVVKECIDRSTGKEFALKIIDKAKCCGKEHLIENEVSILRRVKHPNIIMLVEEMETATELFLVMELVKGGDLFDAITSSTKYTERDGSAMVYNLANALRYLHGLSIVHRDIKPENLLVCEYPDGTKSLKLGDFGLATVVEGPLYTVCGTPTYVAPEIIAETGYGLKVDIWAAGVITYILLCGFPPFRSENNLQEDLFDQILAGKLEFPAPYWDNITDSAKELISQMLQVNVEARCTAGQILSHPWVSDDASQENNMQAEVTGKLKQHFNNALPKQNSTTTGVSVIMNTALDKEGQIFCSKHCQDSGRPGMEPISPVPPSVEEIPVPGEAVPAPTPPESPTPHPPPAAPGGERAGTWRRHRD
The following applies: at 1 µM.

Assay [15] concerns the target T2, Serine/threonine-protein kinase DCLK2 (Homo sapiens). Particulars: at 10 µM.
Assay [16] has as its target T3, Discoidin domain-containing receptor 2 (Homo sapiens) (UniProt Q16832).
T3 sequence (whole entry): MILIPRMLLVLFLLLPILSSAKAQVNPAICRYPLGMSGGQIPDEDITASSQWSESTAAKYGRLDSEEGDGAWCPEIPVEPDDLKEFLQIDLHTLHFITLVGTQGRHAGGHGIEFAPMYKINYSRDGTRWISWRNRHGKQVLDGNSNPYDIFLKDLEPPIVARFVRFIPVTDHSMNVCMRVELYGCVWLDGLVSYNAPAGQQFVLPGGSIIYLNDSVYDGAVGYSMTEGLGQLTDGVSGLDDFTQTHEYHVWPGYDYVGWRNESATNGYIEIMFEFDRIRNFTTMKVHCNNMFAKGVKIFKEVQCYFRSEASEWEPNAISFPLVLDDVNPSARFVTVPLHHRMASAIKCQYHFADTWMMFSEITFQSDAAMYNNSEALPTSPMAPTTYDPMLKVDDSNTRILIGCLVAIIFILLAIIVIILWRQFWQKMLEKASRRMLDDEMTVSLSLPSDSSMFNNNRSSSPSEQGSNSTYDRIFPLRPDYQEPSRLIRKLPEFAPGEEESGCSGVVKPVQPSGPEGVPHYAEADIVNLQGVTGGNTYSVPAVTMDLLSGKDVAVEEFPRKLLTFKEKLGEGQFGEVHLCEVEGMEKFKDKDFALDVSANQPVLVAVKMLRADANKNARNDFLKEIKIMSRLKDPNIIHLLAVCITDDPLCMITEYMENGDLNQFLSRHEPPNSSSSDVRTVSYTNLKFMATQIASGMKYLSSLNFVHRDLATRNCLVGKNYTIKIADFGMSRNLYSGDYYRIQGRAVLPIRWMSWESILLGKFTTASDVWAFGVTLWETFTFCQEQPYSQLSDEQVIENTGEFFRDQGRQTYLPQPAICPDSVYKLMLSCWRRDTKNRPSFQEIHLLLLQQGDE
The following applies: at 1 µM.

In assay [17] the target is T3, Discoidin domain-containing receptor 2 (Homo sapiens). The following applies: at 10 µM.
Assay [18] concerns the target T4, Myotonin-protein kinase (Homo sapiens) (UniProt Q09013).
T4 sequence (whole entry): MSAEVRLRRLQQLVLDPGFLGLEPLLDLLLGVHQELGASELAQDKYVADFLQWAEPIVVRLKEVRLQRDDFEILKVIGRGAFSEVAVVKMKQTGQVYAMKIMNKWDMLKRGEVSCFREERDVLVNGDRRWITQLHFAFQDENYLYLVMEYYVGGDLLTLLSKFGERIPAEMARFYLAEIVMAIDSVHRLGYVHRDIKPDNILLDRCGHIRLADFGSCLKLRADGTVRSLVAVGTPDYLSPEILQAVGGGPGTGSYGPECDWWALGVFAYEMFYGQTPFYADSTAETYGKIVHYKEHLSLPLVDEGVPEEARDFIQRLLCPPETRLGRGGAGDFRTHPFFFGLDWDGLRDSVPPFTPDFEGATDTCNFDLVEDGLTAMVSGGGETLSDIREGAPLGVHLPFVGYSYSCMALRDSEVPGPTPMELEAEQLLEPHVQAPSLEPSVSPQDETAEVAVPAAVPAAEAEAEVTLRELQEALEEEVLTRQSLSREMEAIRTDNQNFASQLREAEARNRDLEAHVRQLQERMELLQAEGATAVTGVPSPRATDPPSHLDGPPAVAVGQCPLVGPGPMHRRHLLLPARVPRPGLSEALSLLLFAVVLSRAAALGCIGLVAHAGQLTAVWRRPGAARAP
Particulars: at 1 µM.

Assay [19] has as its target T4, Myotonin-protein kinase (Homo sapiens). Particulars: at 10 µM.
In assay [20] the target is T5, Serine/threonine-protein kinase 17A (Homo sapiens) (UniProt Q9UEE5).
T5 sequence (whole entry): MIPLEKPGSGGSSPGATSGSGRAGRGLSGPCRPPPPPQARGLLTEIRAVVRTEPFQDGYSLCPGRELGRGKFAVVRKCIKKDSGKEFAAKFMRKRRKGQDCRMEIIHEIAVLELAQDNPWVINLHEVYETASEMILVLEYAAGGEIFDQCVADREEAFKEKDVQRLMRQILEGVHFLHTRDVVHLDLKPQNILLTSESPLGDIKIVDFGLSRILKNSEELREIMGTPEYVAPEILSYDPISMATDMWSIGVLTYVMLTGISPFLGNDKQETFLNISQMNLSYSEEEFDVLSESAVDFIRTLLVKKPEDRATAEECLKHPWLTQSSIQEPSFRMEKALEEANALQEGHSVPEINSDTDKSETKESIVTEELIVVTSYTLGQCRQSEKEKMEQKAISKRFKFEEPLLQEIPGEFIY
Particulars: at 1 µM.

Calcium/calmodulin-dependent protein kinase type II subunit delta (Homo sapiens), sequence (Q13557 whole entry): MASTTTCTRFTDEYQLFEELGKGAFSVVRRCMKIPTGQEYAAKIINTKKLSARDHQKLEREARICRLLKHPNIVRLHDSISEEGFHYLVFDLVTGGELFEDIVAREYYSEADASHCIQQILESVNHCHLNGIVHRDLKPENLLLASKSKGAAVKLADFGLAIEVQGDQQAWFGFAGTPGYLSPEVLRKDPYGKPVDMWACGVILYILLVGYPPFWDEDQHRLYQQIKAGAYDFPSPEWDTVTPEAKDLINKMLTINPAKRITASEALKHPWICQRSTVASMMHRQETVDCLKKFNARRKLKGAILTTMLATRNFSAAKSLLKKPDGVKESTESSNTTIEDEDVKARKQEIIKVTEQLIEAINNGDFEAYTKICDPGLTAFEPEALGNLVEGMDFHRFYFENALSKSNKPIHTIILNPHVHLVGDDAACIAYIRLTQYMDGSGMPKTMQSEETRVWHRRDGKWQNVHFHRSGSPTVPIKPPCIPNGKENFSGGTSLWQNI
Calcium/calmodulin-dependent protein kinase type 1 (Homo sapiens), sequence (Q14012 whole entry, looked up): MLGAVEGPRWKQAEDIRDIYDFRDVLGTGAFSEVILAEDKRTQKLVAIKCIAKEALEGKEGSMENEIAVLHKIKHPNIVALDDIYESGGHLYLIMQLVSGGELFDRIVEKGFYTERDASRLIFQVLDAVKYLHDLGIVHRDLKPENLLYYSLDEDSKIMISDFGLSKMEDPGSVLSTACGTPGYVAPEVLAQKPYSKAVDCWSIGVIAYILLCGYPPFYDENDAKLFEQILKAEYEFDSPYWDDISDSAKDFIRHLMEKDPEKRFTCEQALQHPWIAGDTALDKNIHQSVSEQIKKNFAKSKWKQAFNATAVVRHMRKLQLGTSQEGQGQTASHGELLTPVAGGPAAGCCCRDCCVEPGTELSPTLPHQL

For orientation: residual activity means the signal under treatment as a percentage of the control signal. As for `CC(C)(C)n1nc(Cc2cccc3ccccc23)c2c(N)ncnc21`, the residual activity in [1] was found to be 105%; in assay [2], 88%; in assay [3] it was 89%; in assay [4], 68%; in assay [5] it was 106%; in assay [6], 78%. Further, the residual activity turned out to be 106% in assay [7]; 78% in [8]; 122% in assay [9]; 74% in assay [10]; 88% in assay [11]; 96% in [12]. Also, the residual activity in assay [13] was 106%; in assay [14] it was 85%; in assay [15] it was 107%; in assay [16], 75%; in assay [17] it was 29%; in assay [18], 108%. Further, the residual activity in assay [19] was determined as 119%; in [20], 120%.
As to `O=C1NC(=O)C(c2cn(CCCO)c3ncccc23)=C1c1cnccn1`, the residual activity stood at 93% in [1]; 97% in assay [2]; 75% in [3]; 70% in [4]; 88% in [5]; 74% in assay [6]. For the same molecule, the residual activity came to 80% in assay [7]; 64% in assay [8]; 83% in assay [11]; 65% in assay [12]; 59% in assay [13]; 95% in assay [14]. Moreover, the residual activity amounted to 78% in [15]; 93% in assay [16]; 96% in [17]; 82% in [19]; 89% in assay [20].
As to `COc1ccc2c(c1)c(C1=C(c3c[nH]c4ccccc34)C(=O)NC1=O)cn2CCCN(C)C`, the residual activity in assay [1] turned out to be 96%; in [2], 45%; in assay [3], 80%; in assay [4] it was 28%; in assay [5] it was 62%; in assay [6] it was 10%. Besides, the residual activity in [7] was 42%; in assay [8], 8%; in assay [9], 105%; in assay [10] it was 61%; in assay [11] it was 76%; in assay [12], 71%. Besides, the residual activity in assay [13] turned out to be 32%; in assay [14] it was 54%; in assay [15], 55%; in assay [16], 111%; in [18] it was 103%; in assay [19], 104%.
Take `NC(=O)Nc1sc(-c2ccc(F)cc2)cc1C(N)=O`: the residual activity in [1] is 74%; in assay [2], 18%; in assay [3] it was 86%; in assay [4] it was 40%; in [5], 82%; in assay [6], 32%. Further, the residual activity in assay [7] was 83%; in assay [8], 31%; in [10] it was 72%; in assay [11], 70%; in assay [12], 95%; in assay [13], 64%. In addition, the residual activity in [14] is 96%; in assay [15] it was 78%; in assay [17] it was 40%; in assay [20] it was 69%.
With `CC(C)(C)c1nc2c3ccc(F)cc3c3c(=O)[nH]ccc3c2[nH]1`, the residual activity is 60% in assay [1]; 9% in assay [2]; 33% in assay [4]; 21% in assay [5]; 3% in assay [6]; 24% in [7]. Moreover, the residual activity stood at 11% in assay [8]; 1% in assay [9]; 0% in [10]; 3% in [11]; 11% in [12]; 14% in [13]. The values for the residual activity in assay [14], in assay [15] and in [20] were 38%, 27% and 0%, respectively.
